Drawing on PubChem BioAssay (Tox21), this text covers Potency and outcome for 15 molecules.

Values joined by “and” are separate entries in the source; they are usually repeats but may differ in a detail not shown here. Equal values may be shown once. Records with an inconclusive call do not appear. More than one record can exist for a structure, and the calls need not agree. Active and inactive are the calls of the source. Unless noted, the call rests on the fitted dose curve; in most records, active means well fitted curve in the direction sought with a large enough effect in the repeat runs; inconclusive means weak or mixed curves; inactive means no such curve, though single readings can be large; an effect the other way counts as inactive or inconclusive.

Assay [1] can be described thus: qHTS assay to identify aromatase inhibitors - cell viability counter screen (AID 743084).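 Further: cells stimulated with testosterone during compound exposure; nearly all actives have a fitted effect of over 55% in size.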 Further: potency means the concentration at half of the fitted maximal effect.
For assay [2], the target named is Aryl hydrocarbon receptor (Homo sapiens) (UniProt P35869). In words: qHTS assay to identify small molecule that activate the aryl hydrocarbon receptor (AhR) signaling pathway (AID 743085). Further: nearly all actives have a fitted effect of over 15% in size. Further: potency means the concentration at half of the fitted maximal effect.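 On activation: HG2L7.5c1 human HepG2 liver cells with stably integrated DRE-driven firefly reporter; series mostly up to about 70 µM.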 In a few lines:
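24 h compound exposure, 37C, HepG2-derived HG2L7.5c1 cells with DRE-responsive luciferase. Readouts: fluorescence viability, then luminescence at room temperature after 30 min.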

Assay [3] addresses Peroxisome proliferator-activated receptor gamma (Homo sapiens) (UniProt P37231). The assay can be described thus: qHTS assay to identify small molecule agonists of the peroxisome proliferator-activated receptor gamma (PPARg) signaling pathway (AID 743094; active means well fitted activation curve with a large enough effect in the signal ratio in the repeat runs, not every such curve was filed as active; the % refers to the signal ratio; further: potency means the concentration at half of the fitted maximal effect). The method, boiled down: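 Compounds dissolved in DMSO were added to PPARg UAS-bla HEK293H cells for 17 h at 37C, and reporter expression was quantified by fluorescence intensity after 1 h with LiveBLAzer B/G FRET substrate.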

The nature of assay [4]: qHTS assay to identify small molecule antagonists of the peroxisome proliferator-activated receptor gamma (PPARg) signaling pathway - cell viability counter screen (AID 743194). Further: nearly all actives have a fitted effect of over 55% in size. In a few lines: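 PPARg-UAS-bla HEK293H cells were plated, rested 5 h at 37 C, then treated with compounds plus rosiglitazone (50 nM final) for 17 h at 37 C; viability was then read by CellTiter-Glo luminescence after 30 min at room temperature.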

The nature of assay [5]: qHTS assay for small molecule agonists of the antioxidant response element (ARE) signaling pathway - cell viability counter screen (AID 743203; calls by dose curve; further: nearly all actives have a fitted effect of over 55% in size; further: potency means the concentration at half of the fitted maximal effect). The method, boiled down:
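Following 16 hrs of compound treatment at 37C, HepG2 cells with an ARE-controlled beta-lactamase gene were lysed with CellTiter-Glo. Luminescence was read after 30 min at room temperature.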

The nature of assay [6]: qHTS assay for small molecule activators of the heat shock response signaling pathway (AID 743210; active means well fitted activation curve with a large enough effect in the signal ratio in the repeat runs, with a control signal flat, not every such curve was filed as active; the % refers to the signal ratio; further: potency means the concentration at half of the fitted maximal effect;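 on activation: HeLa cells with beta-lactamase reporter driven by heat shock elements; series mostly up to about 63 µM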). In a few lines:
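Reporter gene assay: HeLa cells stably bearing an HSE-bla construct, compound treatment 5 h at 37 C, LiveBLAzer substrate 2.5 h at RT, fluorescence intensity.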

Assay [7] addresses Peroxisome proliferator-activated receptor delta (Homo sapiens) (UniProt Q03181). In words: qHTS assay to identify small molecule agonists of the peroxisome proliferator-activated receptor delta (PPARd) signaling pathway (AID 743212; calls by dose curve; further: potency means the concentration at half of the fitted maximal effect). In a few lines:
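A PPARd-bla HEK293H line with beta-lactamase under an Upstream Activator Sequence is treated with compounds at 37 C. Substrate loading for 2 h at room temperature precedes the fluorescence measurement.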

Assay [8] is described as follows: qHTS assay to identify small molecule antagonists of the peroxisome proliferator-activated receptor delta (PPARd) signaling pathway - cell viability counter screen (AID 743213). Further: nearly all actives have a fitted effect of over 50% in size. Further: potency means the concentration at half of the fitted maximal effect. The method, boiled down: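 CellTiter-Glo was added to PPARd-bla HEK293H wells following 17 h compound treatment in the presence of 300 nM L165041. Luminescence was recorded after 30 min at room temperature.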

For assay [9], the target named is Peroxisome proliferator-activated receptor delta (Homo sapiens) (UniProt Q03181). The assay can be described thus: qHTS assay to identify small molecule antagonists of the peroxisome proliferator-activated receptor delta (PPARd) signaling pathway (AID 743215; active means well fitted inhibition curve with a large enough effect in the signal ratio in the repeat runs, not every such curve was filed as active; the % refers to the signal ratio;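 further: cells stimulated with agonist L165041 at 300 nM final during compound exposure; series mostly up to about 62 µM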). In a few lines: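 HEK293H UAS-bla, PPARd; agonist L165041 300 nM final with cpd in DMSO; 37 C 17 h; FRET substrate, RT 2 h; fluorescence intensity.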
Sequence of Peroxisome proliferator-activated receptor delta (Homo sapiens) (Q03181 whole entry, looked up): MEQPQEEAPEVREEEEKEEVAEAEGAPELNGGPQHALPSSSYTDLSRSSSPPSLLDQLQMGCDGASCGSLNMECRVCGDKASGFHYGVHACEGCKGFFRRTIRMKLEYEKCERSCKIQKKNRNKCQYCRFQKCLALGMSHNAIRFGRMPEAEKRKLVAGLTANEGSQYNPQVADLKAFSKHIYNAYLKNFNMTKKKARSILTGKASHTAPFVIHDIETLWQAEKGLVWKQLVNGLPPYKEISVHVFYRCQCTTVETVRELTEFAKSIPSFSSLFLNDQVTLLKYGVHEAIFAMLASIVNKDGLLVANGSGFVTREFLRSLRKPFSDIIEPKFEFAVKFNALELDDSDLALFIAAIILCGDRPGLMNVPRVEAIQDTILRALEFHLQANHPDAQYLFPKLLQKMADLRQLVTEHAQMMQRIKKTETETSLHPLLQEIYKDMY

Assay [10] in a line: qHTS assay to identify small molecule antagonists of the farnesoid-X-receptor (FXR) signaling pathway - cell viability counter screen (AID 743221; active means well fitted cell-killing curve with a large enough effect in the repeat runs, not every such curve was filed as active; further: nearly all actives have a fitted effect of over 50% in size). The method, boiled down:
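In GeneBLAzer FXR-UAS-bla HEK 293T cells stimulated with 50 uM chenodeoxycholic acid (final), compounds acted for 16 h at 37 C. Viability was assessed afterwards by CellTiter-Glo luminescence.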

Assay [11] has as its target Vitamin D3 receptor (Homo sapiens) (UniProt P11473). The assay can be described thus: qHTS assay to identify small molecule agonists of the vitamin D receptor (VDR) signaling pathway (AID 743222; calls by dose curve). The method, boiled down: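 In VDR-bla cells, compound-induced beta-lactamase expression is quantified by FRET substrate fluorescence. Treatment lasts 16 h at 37C; substrate develops 2 h at room temperature.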

Assay [12] is described as follows: qHTS assay to identify small molecule that activate the aryl hydrocarbon receptor (AhR) signaling pathway - cell viability counter screen (AID 743086). Further: nearly all actives have a fitted effect of over 45% in size. Further: potency means the concentration at half of the fitted maximal effect. In a few lines:
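HepG2-AhR-luc (HG2L7.5c1) cells, 4000/well, were preincubated 5 h at 37C, exposed to compound in qHTS format for 24 hr at 37C, then given CellTiter-Fluor for 30 min; viability was read as fluorescence in the reporter wells.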

Assay [13] can be described thus: qHTS assay for small molecule agonists of the antioxidant response element (ARE) signaling pathway (AID 743202; active means well fitted activation curve with a large enough effect in the signal ratio in the repeat runs, not every such curve was filed as active; the % refers to the signal ratio; further: potency means the concentration at half of the fitted maximal effect). The method, boiled down:
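Compounds delivered in DMSO to ARE-bla HepG2 cells (2,000 cells/well, pre-incubated 5 h) and left 16 h at 37 C. LiveBLAzer B/G FRET substrate then added for 2 h at RT before fluorescence reading.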

Assay [14] is described as follows: qHTS assay for small molecule activators of the heat shock response signaling pathway - cell viability counter screen (AID 743209). Further: nearly all actives have a fitted effect of over 50% in size. In a few lines:
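Readout: CellTiter-Glo luminescence, 30 min at room temperature. System: HSE-bla HeLa cells, 1500/well, plated overnight. Treatment: compounds in DMSO, 5 h at 37 C.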

Assay [15] in a line: qHTS assay to identify small molecule agonists of the farnesoid-X-receptor (FXR) signaling pathway - cell viability counter screen (AID 743218). Further: nearly all actives have a fitted effect of over 45% in size. Further: potency means the concentration at half of the fitted maximal effect. The method, boiled down: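 Parallel cytotoxicity test: compound-treated (16 h, 37 C) HEK 293T FXR-bla reporter cells were lysed with CellTiter-Glo and luminescence recorded.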
The target in assay [16] is Vitamin D3 receptor (Homo sapiens) (UniProt P11473). The assay can be described thus: qHTS assay to identify small molecule antagonists of the vitamin D receptor (VDR) signaling pathway (AID 743223; active means well fitted inhibition curve with a large enough effect in the signal ratio in the repeat runs, not every such curve was filed as active; the % refers to the signal ratio). In a few lines: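 Agonist 1alpha,25-dihydroxyvitamin D3 (3 nM in well) was added with each compound to VDR-bla cells preincubated 4 h. Cells stood 16 h at 37C, then FRET substrate 2 h at room temperature; fluorescence intensity recorded.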
Sequence of Vitamin D3 receptor (Homo sapiens) (P11473 whole entry, looked up): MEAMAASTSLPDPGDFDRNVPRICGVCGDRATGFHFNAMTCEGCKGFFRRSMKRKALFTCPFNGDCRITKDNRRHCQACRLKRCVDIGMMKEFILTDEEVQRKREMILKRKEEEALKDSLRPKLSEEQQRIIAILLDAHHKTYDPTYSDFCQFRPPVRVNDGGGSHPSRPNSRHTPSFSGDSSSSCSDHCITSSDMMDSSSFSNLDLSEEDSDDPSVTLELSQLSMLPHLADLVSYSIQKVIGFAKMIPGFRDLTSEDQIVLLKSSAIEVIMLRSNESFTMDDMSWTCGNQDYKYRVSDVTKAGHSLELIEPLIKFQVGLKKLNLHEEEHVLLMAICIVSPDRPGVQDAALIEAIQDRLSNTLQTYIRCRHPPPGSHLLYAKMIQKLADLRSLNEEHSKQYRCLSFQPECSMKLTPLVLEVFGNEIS

For assay [17], the target named is Peroxisome proliferator-activated receptor gamma (Homo sapiens) (UniProt P37231). The assay can be described thus: qHTS assay to identify small molecule antagonists of the peroxisome proliferator-activated receptor gamma (PPARg) signaling pathway (AID 743191; calls by dose curve; further: series mostly up to about 63 µM; nearly all actives have a fitted effect of over 30% in size). The method, boiled down: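 GeneBLAzer PPARg UAS-bla HEK293H cells carrying a UAS-driven beta-lactamase reporter were plated at 3000 cells/well, preincubated 5 h at 37C, then given compound for 17 h at 37C; LiveBLAzer B/G FRET substrate was read after 1 h at room temperature.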
Sequence of Peroxisome proliferator-activated receptor gamma (Homo sapiens) (P37231 whole entry, looked up): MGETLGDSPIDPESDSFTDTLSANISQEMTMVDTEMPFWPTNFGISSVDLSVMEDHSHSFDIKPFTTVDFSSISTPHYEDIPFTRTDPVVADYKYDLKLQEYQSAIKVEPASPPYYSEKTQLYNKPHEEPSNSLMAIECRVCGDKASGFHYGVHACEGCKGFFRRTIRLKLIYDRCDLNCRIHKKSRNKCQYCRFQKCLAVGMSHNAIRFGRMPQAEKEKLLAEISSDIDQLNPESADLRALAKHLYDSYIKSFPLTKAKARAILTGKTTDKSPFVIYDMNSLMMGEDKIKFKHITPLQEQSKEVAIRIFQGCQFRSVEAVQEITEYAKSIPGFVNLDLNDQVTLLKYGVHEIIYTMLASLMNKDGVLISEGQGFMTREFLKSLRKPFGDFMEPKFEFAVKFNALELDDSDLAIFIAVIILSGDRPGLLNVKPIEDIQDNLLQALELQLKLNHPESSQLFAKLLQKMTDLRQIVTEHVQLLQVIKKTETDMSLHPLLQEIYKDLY

The nature of assay [18]: qHTS assay to identify small molecule agonists of the peroxisome proliferator-activated receptor delta (PPARd) signaling pathway - cell viability counter screen (AID 743211). Further: nearly all actives have a fitted effect of over 55% in size. Further: potency means the concentration at half of the fitted maximal effect. The method, boiled down: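 Luminescent ATP viability assay (CellTiter-Glo, 30 min RT) in UAS-bla HEK293H cells carrying the PPAR delta reporter construct, 3000 cells/well, after a 17 h compound treatment at 37 C.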

Assay [19] has as its target Bile acid receptor (Homo sapiens) (UniProt Q96RI1). In words: qHTS assay to identify small molecule antagonists of the farnesoid-X-receptor (FXR) signaling pathway (AID 743217; active means well fitted inhibition curve with a large enough effect in the signal ratio in the repeat runs, not every such curve was filed as active; the % refers to the signal ratio). In a few lines:
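GeneBLAzer FXR-UAS-bla HEK 293T, CDCA-stimulated (50 uM final). Compound treatment 16 h, 37 °C. Detection: beta-lactamase cleavage of B/G FRET substrate, fluorescence.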

Assay [20] has the same target. In words: qHTS assay to identify small molecule agonists of the farnesoid-X-receptor (FXR) signaling pathway (AID 743220; active means well fitted activation curve with a large enough effect in the signal ratio in the repeat runs, not every such curve was filed as active; the % refers to the signal ratio). The method, boiled down: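 Beta-lactamase reporter under UAS control in GeneBLAzer FXR HEK 293T cells (5000/well) measured with LiveBLAzer FRET substrate after 2 h at room temperature. Compound exposure lasted 16 h at 37C.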

Sequence of Bile acid receptor (Homo sapiens) (Q96RI1 whole entry, looked up): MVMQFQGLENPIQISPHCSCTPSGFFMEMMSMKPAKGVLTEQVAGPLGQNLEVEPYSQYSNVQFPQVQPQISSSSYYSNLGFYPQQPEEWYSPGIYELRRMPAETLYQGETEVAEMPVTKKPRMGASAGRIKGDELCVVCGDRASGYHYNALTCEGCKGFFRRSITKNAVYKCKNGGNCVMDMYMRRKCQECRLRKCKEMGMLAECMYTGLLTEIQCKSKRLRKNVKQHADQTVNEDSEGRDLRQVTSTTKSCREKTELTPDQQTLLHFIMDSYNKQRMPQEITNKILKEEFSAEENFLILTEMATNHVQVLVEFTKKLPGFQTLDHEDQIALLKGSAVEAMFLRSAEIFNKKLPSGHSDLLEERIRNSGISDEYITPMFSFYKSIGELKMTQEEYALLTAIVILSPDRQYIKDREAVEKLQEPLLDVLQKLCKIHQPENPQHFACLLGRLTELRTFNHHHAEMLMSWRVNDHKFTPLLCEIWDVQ
Sequence of Aryl hydrocarbon receptor (Homo sapiens) (P35869 whole entry, looked up): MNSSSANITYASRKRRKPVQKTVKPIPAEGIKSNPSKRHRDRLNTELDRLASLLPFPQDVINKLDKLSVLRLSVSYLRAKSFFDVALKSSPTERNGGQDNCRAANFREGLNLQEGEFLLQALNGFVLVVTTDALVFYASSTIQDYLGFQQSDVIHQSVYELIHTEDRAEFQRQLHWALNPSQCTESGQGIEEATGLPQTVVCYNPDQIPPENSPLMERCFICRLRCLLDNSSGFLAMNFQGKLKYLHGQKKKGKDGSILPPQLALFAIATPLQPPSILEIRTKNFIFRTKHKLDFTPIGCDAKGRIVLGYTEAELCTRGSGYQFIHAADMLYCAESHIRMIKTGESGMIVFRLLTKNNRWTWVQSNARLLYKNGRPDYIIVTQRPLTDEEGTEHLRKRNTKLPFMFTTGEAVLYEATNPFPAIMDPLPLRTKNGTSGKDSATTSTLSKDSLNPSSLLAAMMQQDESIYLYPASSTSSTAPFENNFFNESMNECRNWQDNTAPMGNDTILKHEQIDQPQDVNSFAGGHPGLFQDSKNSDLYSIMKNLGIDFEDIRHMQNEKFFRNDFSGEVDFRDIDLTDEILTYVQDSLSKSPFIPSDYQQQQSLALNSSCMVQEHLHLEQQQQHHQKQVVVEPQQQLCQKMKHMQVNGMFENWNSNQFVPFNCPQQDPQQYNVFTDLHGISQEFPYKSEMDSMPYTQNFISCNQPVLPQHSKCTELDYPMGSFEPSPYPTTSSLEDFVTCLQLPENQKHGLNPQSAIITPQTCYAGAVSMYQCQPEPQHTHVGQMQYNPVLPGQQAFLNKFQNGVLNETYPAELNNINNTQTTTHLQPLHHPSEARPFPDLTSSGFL

On to `Cc1oc(-c2ccccc2)nc1CCOc1cccc2c1ccn2CCC(=O)O`, for which the Potency in assay [1] is 27.3 µM (active); in assay [3], 0.0174 µM (active); in assay [7], 8.71 µM (active). Besides, the Potency result in assay [2], in assay [4], in [5], in assay [6], in assay [8] and in assay [9] was “inactive” in each case. Further, the Potency result in [10] and in assay [11] was “inactive” each time.
For `OCCN1CCN(CCCN2c3ccccc3C=Cc3ccccc32)CC1`, the Potency in assay [1] is 29.8 µM (active) and inactive; in assay [12], 10.6 µM (active) and 26.6 µM (active). For the same molecule, the Potency result in assay [2], in assay [13], in assay [5], in assay [14], in assay [7] and in assay [15] was “inactive” in each case. In assay [11], the Potency result is “inactive”. The outcome in assay [16] was inactive.
For `COc1cc2nc(N(C)CCCNC(=O)C3CCCO3)nc(N)c2cc1OC` (stereo not given), the Potency entry in assay [1], in [12], in assay [3], in assay [17], in [4] and in assay [5] was “inactive” throughout. Moreover, the Potency result in assay [14], in [6], in assay [18], in assay [7], in assay [8] and in [9] was “inactive” each time. For the same molecule, the Potency entry in assay [15] and in assay [10] was “inactive” throughout. In addition, in [13], the Potency is 23.7 µM (active).
On to `O=C(O)CC(=O)C(=O)O`, for which the Potency entry in assay [1], in assay [12], in assay [3], in assay [17], in [4] and in assay [13] was “inactive” in each case. For the same molecule, the Potency result in assay [5], in [14], in assay [6], in assay [18], in [8] and in [19] was “inactive” throughout. The Potency entry in assay [15], in [20], in [10] and in [11] was “inactive” throughout. Besides, the outcome in assay [16] was inactive.
For the molecule `O=C(OCCCCCCOC(=O)c1ccccc1)c1ccccc1`, the Potency entry in assay [1], in [2], in [12], in assay [4], in assay [5] and in [7] was “inactive” throughout. Further, the Potency entry in [19], in [15], in [20] and in assay [10] was “inactive” each time. For the same molecule, the Potency in [6] was 57.1 µM (active). The molecule was classed as inactive in assay [16].
As for `O=C(Nc1ccc(S(=O)(=O)N2CCOCC2)cc1)c1cc(Cl)ccc1NS(=O)(=O)c1ccc(Cl)s1`, the Potency entry in [1], in [2], in [12], in assay [14], in assay [9] and in assay [20] was “inactive” throughout. In addition, the Potency in assay [5] is 13.3 µM (active); in assay [8] it was 13.3 µM (active); in [15] it was 6.68 µM (active).
On to `CNC(=O)CN(CCN(CCN(CC(=O)[O-])CC(=O)NC)CC(=O)[O-])CC(=O)[O-].O.[Gd+3]`, for which the Potency entry in [1], in assay [12], in assay [3], in assay [17], in [4] and in [13] was “inactive” in each case. The Potency result in assay [5], in assay [14], in [18], in assay [7], in assay [8] and in assay [9] was “inactive” throughout. Also, the Potency entry in assay [15], in assay [10] and in assay [11] was “inactive” throughout. The molecule was classed as inactive in assay [16].
For the molecule `CCCCC(CC)COC(=O)COc1ccc(Cl)cc1Cl` (stereo not given), the Potency result in assay [1], in assay [12], in assay [3], in assay [17], in assay [4] and in assay [13] was “inactive” throughout. Further, the Potency result in assay [5], in assay [14], in [6], in [18], in assay [8] and in assay [15] was “inactive” throughout. The Potency entry in assay [10] and in assay [11] was “inactive” in each case.
As for `c1ccc(-c2ccccn2)nc1`, the Potency result in assay [1], in assay [2], in assay [12], in assay [5], in assay [14] and in assay [18] was “inactive” each time. Also, the Potency result in [7], in assay [8], in [9], in assay [15], in [10] and in assay [11] was “inactive” in each case. In [16], the molecule was called inactive.
Turning to `c1ccc(C(O[C@H]2CCCN(CCc3ccc4c(c3)OCO4)C2)c2ccccc2)cc1`, the Potency result in assay [1], in assay [12], in [4], in assay [14], in assay [7] and in assay [9] was “inactive” each time. In addition, the Potency entry in assay [10] was “inactive”. The Potency in assay [2] is 26.6 µM (active).
Consider `C=CC(=O)OCCOCCOC(=O)C=C`, for which the Potency was 13.7 µM (active) in assay [1], 30.8 µM (active) in [13] and 49.2 µM (active) in assay [18]. The Potency entry in [2] and in assay [5] was “inactive” in each case.
For the molecule `CC(C)OC(=O)C(C)N(C(=O)c1ccccc1)c1ccc(F)c(Cl)c1` (stereo not given), the Potency result in assay [1], in assay [2], in assay [3], in assay [17], in [4] and in [5] was “inactive” each time. For the same molecule, the Potency entry in assay [14], in assay [6], in assay [7], in assay [8], in assay [15] and in assay [10] was “inactive” each time.
As to `CC/C=C\CCOC(=O)CC`, the Potency result in [1], in assay [2], in assay [12], in [13], in assay [5] and in assay [14] was “inactive” each time. The Potency result in assay [6], in assay [18], in [7], in [8] and in assay [10] was “inactive” in each case.
On to `CCCCCCCCCc1ccc(OCCOCCO)cc1`, for which the Potency is 21.1 µM (active) and 22.8 µM (active) in assay [1]; 1.62 µM (active) in assay [13]; 20.5 µM (active) in assay [8]. In addition, the Potency entry in [2], in [3], in assay [5], in [7], in [20] and in assay [10] was “inactive” each time. For the same molecule, the Potency entry in [11] was “inactive”.
As to `CCCNCC(O)COc1ccccc1C(=O)CCc1ccccc1` (stereo not given), the Potency result in assay [1], in assay [2], in [4], in [5], in assay [6] and in assay [10] was “inactive” each time. Moreover, the Potency entry in assay [11] is “inactive”.
